Screening data from PubChem BioAssay.
Rows were chosen to be rich in hits. Some 7.3% of all compounds tested hit in one or more screens of this group.
SMN2 splice up = SMN2 splice variant enhancement; HEK293 SMN2-luciferase splicing reporter, luminescence, 30-36 h; Potency, µM (highest dose often 46.1 µM), actives largely listed as activators; actives 2.8% (n = 210,000); note: nearly all actives have a fitted effect of over 55% in size
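HEK293 cells carry an SMN2 minigene-luciferase reporter in which exon 7 inclusion puts luciferase in frame. Cells were seeded at 2000 cells/well, attached for 10-12 hours, then exposed to compounds for 30-36 hours at 37C before ONE-Glo luminescence.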
FLuc counter = firefly luciferase modulation, counter-screen for miR-21 project | purified FLuc, Km substrates, luminescence inhibition | Potency, µM (series often up to 57.5 µM), hits mostly inhibitors | AID 588342 | actives 6.9% (n = 360,000); note: nearly all actives have a fitted effect of over 55% in size
Target sequence (P08659 whole entry, looked up): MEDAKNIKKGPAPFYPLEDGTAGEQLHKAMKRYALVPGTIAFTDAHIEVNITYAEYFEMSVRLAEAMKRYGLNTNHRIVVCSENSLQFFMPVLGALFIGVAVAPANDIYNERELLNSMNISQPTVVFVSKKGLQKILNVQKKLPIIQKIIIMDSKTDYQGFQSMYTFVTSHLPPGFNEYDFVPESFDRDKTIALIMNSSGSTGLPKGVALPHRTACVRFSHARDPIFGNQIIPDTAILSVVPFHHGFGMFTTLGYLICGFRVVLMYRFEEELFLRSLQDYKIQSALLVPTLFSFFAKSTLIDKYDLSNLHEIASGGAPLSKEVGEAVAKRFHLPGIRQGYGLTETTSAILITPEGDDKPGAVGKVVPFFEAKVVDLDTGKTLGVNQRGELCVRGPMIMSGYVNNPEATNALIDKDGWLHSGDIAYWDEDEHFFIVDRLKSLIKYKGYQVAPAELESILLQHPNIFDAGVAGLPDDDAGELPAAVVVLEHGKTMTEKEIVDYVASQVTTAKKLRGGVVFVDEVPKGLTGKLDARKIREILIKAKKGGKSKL
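Biochemical qHTS of compounds, final roughly 60 µM downward over six points, against 10 nM purified firefly luciferase using Km concentrations of substrates (10 uM D-luciferin, 10 uM ATP) in Tris acetate pH 7.5 buffer; luminescence output.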
NPC1 promoter act = activators of NPC1 promoter | Huh7 NPC1 promoter luciferase reporter, 24 h | Potency, µM (titrated, usually from 9.22 µM), actives largely listed as activators | actives 2.4% (n = 320,000) | AID 485313; note: nearly all actives have a fitted effect of over 60% in size
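Luminescence read-out of NPC1 promoter-driven luciferase in stably transfected Huh7 cells; compounds delivered in DMSO and left 24 h at 37C, 5% CO2, qHTS titration format.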
ELG1 genotoxic = genotoxicity induction in ELG1-luciferase HEK293T cells | HEK293T ELG1-luciferase reporter, luminescence, 16 h | Potency, µM (series often up to 46 µM), most hits filed as activators | actives 1.3% (n = 330,000) | AID 504466; note: nearly all actives have a fitted effect of over 60% in size
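Quantitative HTS format in 1536-well plates. HEK293T ELG1-luciferase reporter cells receive test compound and are incubated 16 hr at 37 °C, 5% CO2; ONE-Glo added, 30 min room temperature, then luminescence read.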
p53 reactivator = mutant p53 re-activation in reporter cells | H1299 p53-A138V BP100-luciferase reporter, luminescence, 24 h | Potency, µM (titrated, usually from 92.2 µM), actives largely listed as activators | actives 0.063% (n = 320,000) | AID 504706; note: nearly all actives have a fitted effect of over 45% in size
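H1299 (p53-null), stable ts p53-A138V + BP100-Luc; 1000 cells/well, Opti-MEM/10% FBS; cpd 4 pt, 1:5; 24 h, 37 deg C, 5% CO2; detection reagent 10 min RT; luminescence.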
Rab9 promoter act = Rab9 promoter activation | AID 485297 | actives 2.8% (n = 320,000) | Huh7 Rab9 promoter-luciferase reporter, luminescence, 24 h | Potency, µM (doses to about 9.22 µM), hits mostly activators; note: nearly all actives have a fitted effect of over 60% in size
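Steps: seed 1500 Huh7 Rab9-luc cells per well, rest 2 h at 37 °C; add compound in DMSO; incubate 24 h; add luciferase reagent, 10 min ambient; read luminescence.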
Numbers stand for hits; – = inactive; ? = inconclusive; · = no result shown; [ ] = remark or other dose. Calls come from the whole dose curve; as a rule, active = well fitted curve in the direction sought with a large enough effect; inconclusive = small, poorly fitted or top-dose-only effect, or another doubt; inactive = no such curve, though single readings can be large; an effect the other way counts as inactive or inconclusive.

SMILES	SMN2 splice up	FLuc counter	NPC1 promoter act	ELG1 genotoxic	p53 reactivator	Rab9 promoter act
Cn1cc(-c2nnc(-c3ccccc3)o2)c2ccccc21	2.51µM	0.675µM	2.51µM	?	–	2.24µM
CC[C@H](C)[C@@H](NC(=O)O[C@@H]1C(=O)c2ccc(OC)cc2O[C@H]1c1ccc2c(c1)OCO2)C(=O)OC	–	·	·	·	·	·
O=C(N/N=C/C(Br)=C\c1ccccc1)c1cccs1	·	2.1µM	2.2µM	?	?	1.6µM
C=CCc1cccc2cc(-c3nc4ccc(C(=O)O)cc4[nH]3)c(=O)oc12	·	0.426µM	·	·	·	·
COc1ccc(-n2ncc3c(NCC(C)C)ncnc32)cc1	2µM	1.1µM	0.4µM	?	?	0.35µM
CCN1C(=O)c2ccc(C(=O)NCc3ccc4c(c3)OCO4)cc2C1=O	–	–	–	–	–	–
O=C(CSc1ncccc1C(=O)O)Nc1ccc2c(c1)OCCO2	·	11µM	–	–	–	–
CC(C)c1ccc2oc(-c3ccc(Cl)c(NC(=O)Cc4ccccc4)c3)nc2c1	–	4.26µM	·	·	·	·
N#Cc1ccccc1CSc1nnc(-c2ccccc2)o1	11µM	3.8µM	·	·	·	·
COc1ccc(OC)c(NC(=O)c2ccccc2NC(=O)c2ccco2)c1	·	?	–	–	–	–
Cc1nc(Nc2ccccc2F)c2oc3ccccc3c2n1	·	?	–	–	–	–
Cc1ccc(-c2cc(C(=O)Oc3ccccc3)c3cc(C)ccc3n2)cc1	–	21µM	·	·	·	·
Cc1nn(C(=O)CCCn2cc([N+](=O)[O-])cn2)c(C)c1Cl	–	–	–	–	–	–
CCOc1ccc(N(CC)C(=O)CSc2n[nH]c(-c3ccccc3)n2)cc1	·	–	·	·	·	·
CS(=O)(=O)Nc1ccc(C(=O)NCCc2ccccc2)cc1	11µM	?	?	?	?	2µM
O=C(NCCc1c[nH]c2ccccc12)c1cnc2sccn2c1=O	14.1µM	15.1µM	3.55µM	8.2µM	?	4.47µM
Nc1nc2c(ncn2C2OC(CO)CC2O)c(=O)[nH]1 (centres undefined)	–	·	·	·	·	·
Cc1cc(C)cc(OCc2ccc(C(=O)O)o2)c1	?	–	–	?	?	–
CCCCOc1ccc(C2C(C(=O)c3ccc(C)o3)=C(O)C(=O)N2CC2CCCO2)cc1 (centres undefined)	–	–	–	–	–	–
CCCn1c(/C=C/c2ccco2)nc2ccccc21	14.1µM	12µM	–	–	?	–
NC(=O)COC(=O)[C@H](Cc1c[nH]c2ccccc12)NC(=O)c1ccc(F)cc1	·	23.9µM	–	–	–	–
Cc1cccn2c(=O)cc(CSc3nnc(NC(=O)COc4ccccc4)s3)nc12	·	?	–	·	·	–
Cc1ccc(NC(=O)CN2C(=O)C(c3ccccc3)=NC2(C)C)cc1C	–	–	·	·	·	·
Cc1ccc(-c2cc(-c3ccccc3)nc(N(C)N)n2)cc1	·	–	–	–	·	–
O=C(Nc1ccc2c(c1)OCO2)c1ccccn1	·	9.5µM	1.8µM	?	?	1.4µM
SMILES	SMN2 splice up	FLuc counter	NPC1 promoter act	ELG1 genotoxic	p53 reactivator	Rab9 promoter act
N#Cc1ccccc1CSc1ccc(-c2nc3ccccc3[nH]2)cn1	–	19µM	–	?	–	–
COCc1nnc(NC(=O)c2cc3ccccc3o2)s1	·	19µM	?	?	–	?
O=[N+]([O-])c1cc(-c2nc(-c3ccncc3)no2)cc([N+](=O)[O-])c1	·	–	–	–	–	–
Cc1oc2c(C)c3oc(=O)c(CC(=O)N[C@@H](CCCNC(N)=O)C(=O)O)c(C)c3cc2c1C	·	?	–	–	–	–
Cc1ccccc1-c1nnc(-c2ccc(Cl)cc2)o1	·	6.75µM	?	16.4µM	?	3.98µM
Cc1ccc(CNC(=O)[C@@H](NC(=O)C2CCN(C(=O)[C@@H](N)CC(C)C)CC2)C(C)C)cc1	·	–	–	–	·	–
CCCCCCSc1cc(-c2nc3cc(C)ccn3c2NCCCC)ccc1OC	·	–	–	–	–	–
Cc1nn(-c2ccccc2)c(C)c1/C=N/NC(=O)c1cc(-c2ccc(Br)s2)[nH]n1	–	?	–	–	–	–
CN(C)c1ccc(NC(=O)c2cccc(C(=O)Nc3ccc(N(C)C)cc3)n2)cc1	14.1µM	1.51µM	2.82µM	–	?	3.16µM
Cc1cccc(C)c1NC(=O)CCCn1c(=O)c2cccn2c2ccccc21	·	5.4µM	·	·	·	·
CCCC1c2ccc(C)n2CCN1C(=O)Nc1ccccc1Cl (centres undefined)	?	12µM	–	–	?	–
COc1ccc2nc(NC(=O)Nc3cccc4ccccc34)sc2c1	?	?	–	–	–	?
O=C(Nc1ccc(F)c(Cl)c1)C1CCCCC1	·	–	–	–	–	–
CCOc1ccc(OCC(=O)Nc2c(C(=O)Nc3ccc(C)cc3)oc3ccccc23)cc1	–	–	·	·	·	·
Cc1cc(C)c(OCC(=O)Nc2cccc(O)c2)cc1C	–	1.51µM	–	5.17µM	?	?
O=C(c1ccc(-c2cccc(C(F)(F)F)c2)o1)N1CCOCC1	–	?	–	16.4µM	?	–
COc1ccc(OC)c(S(=O)(=O)N2CCC(c3ccncc3)CC2)c1	·	–	·	·	·	·
O=C(c1cc(-c2cccc(O)c2)on1)N1CCCCCC1	·	8.5µM	?	13µM	?	–
Cc1ccc(CN2CCSc3ccc(C(=O)NCCc4ccccc4)cc32)cc1	13µM	–	·	·	·	·
CCOC(=O)c1ccc(COc2ccc(C(C)C)cc2)o1	·	15µM	0.63µM	?	–	0.5µM
Cn1c(SCc2ccccc2Cl)nnc1-c1cnccn1	?	?	?	11µM	?	?
CC(C)n1c(SC2C(=O)CC(C)(C)CC2=O)nc2c1c(=O)n(C)c(=O)n2C	11µM	–	–	–	–	–
COc1cc(NC(=O)CCc2c(C)nn(-c3ccc(N4CCCCC4)nn3)c2C)cc(OC)c1OC	·	19µM	·	·	·	·
COC(=O)c1ccc(NC(=O)Cc2ccc(C)cc2)cc1	–	–	–	–	–	–
Cc1csc(NC(=O)c2ccncc2)n1	·	?	–	–	–	–
CCCc1noc(-c2ccc(-c3ccccc3)cc2)n1	?	1.51µM	1.58µM	?	?	1.58µM
Cn1c(NC(=O)c2cccnc2)nc2ccccc21	13µM	?	3.2µM	–	–	3.5µM
CN(C)c1ccc(-c2nc(Nc3ccncc3)c3ccccc3n2)cc1	11.2µM	·	·	·	·	·
